# The panel holds about 83,000 compounds, 20% with a hit somewhere; the sample as a whole holds those more often.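 Cells were grown in 96-well plates and exposed to the test compound at a single concentration for 48 hours; results are reported as percent growth, with values below 10 considered active.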 Unmarked numbers belong to inactive results. The source made the active and inactive calls.
# Assays:
# Test in all cases: NCI-60 one-dose screen, 48 h (100 = growth as untreated, 0 = no growth, -100 = all killed)
# Details in all cases: 10 µM unless noted
# [1] = test system: HCT-15 colon
# [2] = test system: HT29 colon
# [3] = test system: SNB-75 CNS
# [4] = test system: SNB-19 CNS
# [5] = test system: U251 CNS
# [6] = test system: PC-3 prostate
# [7] = test system: UACC-62 melanoma
# [8] = test system: LOX IMVI melanoma
# [9] = test system: SK-MEL-28 melanoma
# [10] = test system: SK-MEL-2 melanoma
# [11] = test system: EKVX NSCLC
# [12] = test system: SN12C renal
# [13] = test system: UO-31 renal
# [14] = test system: TK-10 renal
# [15] = test system: ACHN renal
# [16] = test system: CAKI-1 renal
# [17] = test system: A498 renal
# [18] = test system: CCRF-CEM leukemia
# [19] = test system: MOLT-4 leukemia
# [20] = test system: SK-MEL-5 melanoma
SMILES,growth [1],growth [2],growth [3],growth [4],growth [5],growth [6],growth [7],growth [8],growth [9],growth [10],growth [11],growth [12],growth [13],growth [14],growth [15],growth [16],growth [17],growth [18],growth [19],growth [20]
Fc1ccc(CNc2c3ccccc3nc3ccccc23)cc1,17.6%,16.1%,42.1%,32.4%,25.9%,26.9%,50.2%,9.43% (active),68.2%,43.8%,35.6%,25.7%,13.5%,30.2%,12.5%,25.5%,-1.77% (active),26%,8.68% (active),–
CCN=C1C=CC(=C(c2ccc(N(C)C)cc2)c2ccc(N(C)C)cc2)c2ccccc21,-7.99% (active),-18.7% (active),-17.3% (active),14.8%,-3.23% (active),-4.82% (active),–,-10.8% (active),-18.5% (active),-39.5% (active),-6.63% (active),-22.2% (active),-42.9% (active),–,-9.84% (active),0.419% (active),13.3%,9.37% (active),9.89% (active),-95.5% (active)
N#C/C(=C\c1ccc(Br)cc1)c1cc2ccccc2[nH]1,94%,109%,104%,94.5%,95.1%,84.7%,87.8%,95.3%,103%,114%,91%,97.6%,86.8%,–,102%,92.7%,89.1%,-42.4% (active),84.5%,–
Cc1cc(C)cc(Nc2ccc([N+](=O)[O-])c(NCCN3CCOCC3)n2)c1,11.5%,13.4%,31.3%,43.9%,20.8%,17.2%,36.6%,15.7%,–,43.4%,66%,32.2%,23.1%,65%,30.4%,37.4%,-0.289% (active),5.33% (active),10.3%,–
CC(C)=CC(=O)N[C@@H]1CC2CCC3C(CC[C@@]4(C)C3CC[C@@H]4C(C)N(C)C)[C@@]2(C)C[C@@H]1O (stereo not given in full),2.93% (active),-4.96% (active),56.1%,86.3%,56.7%,44.6%,44.6%,1.62% (active),–,124%,32.9%,71.3%,10.1%,84.5%,69.6%,76.6%,67.2%,30%,-7.31% (active),–
CCOC(=O)c1c(NC(=O)CSc2n[nH]c3nc4ccccc4n23)sc(CC)c1C,97.9%,109%,95.3%,103%,97.6%,61.5%,77.9%,99%,113%,80.6%,91.9%,100%,73.4%,130%,96.8%,108%,106%,121%,79.6%,–
CCN(CC)c1ccc(N2C(=O)/C(=C/c3cccs3)SC2=S)cc1,102%,101%,93.9%,94.6%,89.1%,64.1%,–,88.8%,–,110%,92.2%,91.5%,73.3%,92.9%,94.3%,89.7%,71.1%,83%,97.9%,93.8%
O=C(Nc1ccc(F)cc1)Nc1ccccc1CNc1nc(Nc2ccc(OCCN3CCCC3)cc2)ncc1Cl,38.8%,6.13% (active),-15.7% (active),45.8%,20.6%,61.7%,95.2%,-57.6% (active),-13.3% (active),99%,53.9%,-21.7% (active),-81.5% (active),47.2%,-61.9% (active),31.2%,80.4%,6.77% (active),14.1%,–
COc1cc2c(/C=C3\C(=O)Nc4ccccc43)c(C(=O)O)[nH]c2cc1C,105%,89.8%,66.3%,113%,96.4%,79.8%,–,92.7%,81.6%,101%,89.2%,99.7%,55%,134%,90.5%,–,136%,88.7%,84%,109%
Nc1c(C(=O)Nc2ccccn2)sc2nc3c(cc12)C(O)CCC3 (stereo not given),23.1%,11.8%,12.7%,20.9%,19%,16.3%,18.7%,36.6%,46.6%,43.8%,42.1%,44.3%,43.6%,47.4%,46.2%,28.9%,3.12% (active),6.62% (active),34%,–
COc1cc2oc(-c3cccc(NC(=O)c4ccc5c(c4)OCO5)c3)cc(=O)c2c(OC)c1OC,32.1%,29.4%,67.4%,45.6%,32.5%,-12% (active),50%,–,55.1%,62.4%,83.2%,42.1%,24.2%,–,47.8%,77.1%,61.1%,-11.9% (active),2.9% (active),–
CCOC(=O)c1ccc2c(c1)c1c(C)c3ccncc3c(C)c1n2C,0.188% (active),3.66% (active),2.3% (active),8.59% (active),0.292% (active),10.8%,-64.4% (active),-19.1% (active),-28.3% (active),-38.2% (active),10.3%,4.36% (active),-13.4% (active),2.52% (active),-22.5% (active),-10.4% (active),-45.6% (active),12.6%,8.03% (active),–
COc1ccc2cc(-c3ccc(-c4ccc(C(=N)N)s4)s3)ccc2c1,-81.6% (active),-70.8% (active),21%,-26.8% (active),-85.9% (active),23.1%,-16.3% (active),-58.2% (active),109%,95.3%,0.97% (active),-55.2% (active),36.6%,89.6%,27%,88.8%,73.6%,-14% (active),1.6% (active),–
CCN(C(=O)N1CCN(c2cc3c(cc2F)c(=O)c(C(=O)O)cn3C2CC2)CC1)c1nc(-c2ccc(C)cc2)cs1,8.05% (active),3.55% (active),30.5%,18.8%,16.3%,10.8%,-3.01% (active),7.36% (active),34.1%,-1.1% (active),14.3%,5.47% (active),5.96% (active),38.3%,6.68% (active),7.79% (active),-2.94% (active),21.4%,14.3%,–
O=[N+]([O-])/C(=C\c1ccco1)c1ccccc1Cl,67.7%,69.7%,64.8%,79.7%,72.6%,45.8%,33.8%,64.2%,60.3%,60.6%,83.1%,78.4%,66.6%,82.8%,81.1%,67%,41.9%,60.5%,74.1%,–
COc1ccc(C2=NN(C(C)=O)C(c3ccc(Oc4ccnc5cc(Cl)ccc45)c(OC)c3)C2)cc1 (stereo not given),90.6%,15.1%,16.1%,73.1%,45.7%,56%,–,–,35.8%,42.4%,62%,68.7%,70%,36.6%,22.9%,47.9%,66.3%,85.7%,78.9%,65.8%
